Assay outcomes (PubChem BioAssay)
This is a sample that favours compounds with a hit; in the whole collection about 7.3% have one here.
Rab9 prom act: activators of Rab9 promoter; Potency, µM (series often up to 9.22 µM), inactives show top-dose activation, negative = inhibition, hits mostly activators; Huh7 Rab9 promoter-luciferase reporter, luminescence, 24 h; actives 2.8% (n = 320,000); AID 485297; note: % of control where 0% means no effect; nearly all actives have a fitted effect of over 60% in size
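Rab9 promoter-driven luciferase in stably transfected Huh7 cells; 1500 cells/well rested 2 h, exposed to compound in DMSO for 24 h at 37 °C, 5% CO2. Luminescence read 10 min after adding luciferase reagent at ambient temperature.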
NPC1 promoter act: NPC1 promoter activation; Huh7 NPC1 promoter luciferase reporter, 24 h; Potency, µM (series often up to 9.22 µM), for inactives: at the highest dose activation, hits mostly activators; actives 2.4% (n = 320,000); AID 485313; note: % of control where 0% means no effect; nearly all actives have a fitted effect of over 60% in size
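NPC1 promoter–luciferase Huh7 cells; 24 h compound; luminescence.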
FLuc counter: inhibits or activates purified firefly luciferase, miR-21 counter-screen. P08659. purified FLuc, Km substrates, luminescence inhibition. Potency, µM (highest dose often 57.5 µM), without a hit: top-dose activity change, negative = inhibition, hits mostly inhibitors. actives 6.9% (n = 360,000);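 note: plate controls were vehicle for no effect and reference inhibitor for full effect; nearly all actives have a fitted effect of over 55% in size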
Target sequence (P08659 whole entry, looked up): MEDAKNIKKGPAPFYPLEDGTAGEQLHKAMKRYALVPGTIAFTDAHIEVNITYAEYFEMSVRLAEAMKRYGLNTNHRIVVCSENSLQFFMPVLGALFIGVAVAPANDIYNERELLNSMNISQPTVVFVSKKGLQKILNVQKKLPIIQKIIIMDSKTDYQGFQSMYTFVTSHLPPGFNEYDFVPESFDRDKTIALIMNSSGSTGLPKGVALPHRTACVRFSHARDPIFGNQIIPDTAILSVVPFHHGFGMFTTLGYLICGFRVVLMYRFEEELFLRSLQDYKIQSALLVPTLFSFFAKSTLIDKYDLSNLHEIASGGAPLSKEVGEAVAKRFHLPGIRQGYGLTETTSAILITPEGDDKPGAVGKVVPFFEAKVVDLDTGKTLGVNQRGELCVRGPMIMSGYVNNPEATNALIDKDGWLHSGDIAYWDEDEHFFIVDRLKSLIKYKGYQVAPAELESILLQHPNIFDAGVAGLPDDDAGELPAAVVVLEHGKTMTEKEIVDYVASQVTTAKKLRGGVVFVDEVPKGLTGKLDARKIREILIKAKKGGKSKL
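Purified P. pyralis luciferase (10nM final) with 10uM D-luciferin and 10uM ATP (Km levels) in 50mM Tris acetate pH 7.5, 10mM Mg acetate, 0.01% Tween-20, 0.05% BSA; qHTS 6-point titration, ~60 µM downward; luminescence read.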
SMN2 splice up: SMN2 splice variant enhancement. HEK293 SMN2-luciferase splicing reporter, luminescence, 30-36 h. AID 1458. Potency, µM (titrated, usually from 46.1 µM), without a hit: top-dose activity change, positive = activation, most hits filed as activators. actives 2.8% (n = 210,000); note: % of control where 0% means no effect; nearly all actives have a fitted effect of over 55% in size
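qHTS luciferase splicing reporter: luminescence rises when SMN2 exon 7 is included in transfected HEK293 cells. Compound exposure lasted 30-36 h at 37C, with 4.5 mM final sodium butyrate as control, followed by a ONE-Glo read.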
uPA generation: cell surface uPA generation inhibition; cell surface uPA generation assay, qHTS; actives 0.31% (n = 330,000); Potency, µM (titrated, usually from 38.3 µM), for inactives: at the highest dose activity change, negative = inhibition, most hits filed as inhibitors; AID 540303; active = well fitted inhibition curve with a large enough effect; inconclusive = small, poorly fitted or top-dose-only effect; inactive = no such curve, though single readings can be large or run the other way; tested in mouse RAW 264.7 cells; note: % is set by controls: 0 for no effect and ±100 for the full control effect; nearly all actives have a fitted effect of over 55% in size
ELG1 genotox: induces genotoxicity in HEK293T cells with luciferase-tagged ELG1. HEK293T ELG1-luciferase reporter, luminescence, 16 h. Potency, µM (doses to about 46 µM), for the others: at the highest dose activity change, positive = activation, most hits filed as activators. actives 1.3% (n = 330,000). AID 504466; note: % of control where 0% means no effect; nearly all actives have a fitted effect of over 60% in size
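Genotoxicity was scored as increased ELG1-luciferase reporter signal, measured by ONE-Glo luminescence (30 min, room temperature). Compound or vehicle exposure of the HEK293T reporter cells lasted 16 hr at 37°C.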
* hit, by the source's call; ? = inconclusive; . = no result shown. Unless noted, calls come from the whole dose curve; as a rule, active = well fitted curve in the direction sought with a large enough effect; inconclusive = small, poorly fitted or top-dose-only effect, or another doubt; inactive = no such curve, though single readings can be large; an effect the other way counts as inactive or inconclusive. Potency is the fitted concentration of half-maximal effect.

SMILES | Rab9 prom act | NPC1 promoter act | FLuc counter | SMN2 splice up | uPA generation | ELG1 genotox
CC(=O)Nc1ccc(SCC(=O)c2cc(C)n(-c3ccccc3F)c2C)cc1 | 23% | ? | 6µM* | -70% | -2% | ?
N/C(=N\N=C\c1ccc2c(c1)OCO2)c1nonc1N | 0.32µM* | 0.4µM* | 0.95µM* | 3.5µM* | ? | ?
COc1cccc(C2C(C(=O)Nc3ccccc3OC)=C(C)Nc3nc4ccccc4n32)c1 (centres undefined) | . | . | -2% | 23% | . | .
CC(C)CCNC(=O)C1CCN(C(=O)c2cc3sccc3n2Cc2ccc(Cl)cc2)CC1 | . | . | 5% | -28% | . | .
Cc1nc2ccn(Cc3ccco3)c(=O)c2cc1C(=O)NCc1ccccc1F | . | . | 4% | . | . | .
CCCCCN=Cc1c(C)[nH]n(-c2nc3ccccc3s2)c1=O | ? | ? | 4.8µM* | 11% | . | 2.9µM*
CC(C)OC(=O)c1cccc(-c2ccc(C=O)o2)c1 | 15% | 17% | ? | 13µM* | 5% | ?
CN(C)c1ccc(/C=N/NC(=O)c2ccn(C)n2)cc1 | 4.5µM* | 2.5µM* | 3.8µM* | . | ? | ?
COc1ccc(Nc2ncnc3ccccc23)c(OC)c1 | -2% | -8% | ? | -33% | 0% | 6%
Cc1nnc(NC(=O)c2ccc(S(=O)(=O)C(F)F)cc2)s1 | 2.2µM* | ? | 5.4µM* | . | ? | ?
CCOc1ccc(/C=C2\SC(=S)N(CCC(=O)N(CCO)c3ccccc3)C2=O)cc1 | -10% | 0% | 9.5µM* | . | 2% | -6%
Oc1cccc2ccc(/C=C/c3ccccc3Cl)nc12 | 4% | ? | 1.9µM* | . | 8% | 18µM*
COc1ccc(-c2cc(C)nc3c(-c4ccccc4)cnn23)cc1 | 0.56µM* | 0.5µM* | 0.67µM* | ? | -3% | 0.65µM*
COc1ccc(C)cc1NC(=O)Nc1ccc(C(=O)N2CCCC2)cc1 | 29% | 23% | 13µM* | . | 5% | 18%
CC(C)Oc1ccc(C(=O)NC(=S)Nc2ccc(Cl)c(C(=O)O)c2)cc1 | ? | ? | 17µM* | . | -1% | ?
C[n+]1c(/C=C/c2ccc(O)cc2)ccc2ccccc21 | -2% | -7% | 13µM* | . | -6% | 3%
Cc1ccc(-n2cccc2/C=C2/C(=N)N3C(=NC2=O)SN=C3S(C)(=O)=O)cc1 | 2% | -1% | 19µM* | -15% | 1% | 0%
COc1ccc(-c2csc(=NCCO)n2-c2ccccc2)cc1 | 9% | 18% | 19µM* | . | -3% | 13%
O=C(O)Cn1cc(/C=c2/sc3nc4ccccc4n3c2=O)c2ccccc21 | -3% | -1% | 11µM* | 17% | -10% | 0%
Cc1ccc2c(ccn3cc4c(c(=O)n(C)c(=O)n4C)c23)c1 | -16% | 4% | 2.7µM* | -6% | 3% | ?
Cc1cc(C)nc(N/N=C/c2cc3c(cc2[N+](=O)[O-])OCO3)n1 | 0% | 0% | -7% | 13% | 4% | 10%
COc1ccc(Nc2ncnc3nc[nH]c23)cc1OC | -3% | 6% | -3% | ? | ? | -1%
CCN(CC)C(=O)c1ccc(COc2ccc(Cl)c(C)c2)o1 | 29% | 30% | ? | . | -2% | 7%
COc1ccc(NC(=O)CSc2nc3n[nH]c(C)c3c(=N)n2-c2ccc(Cl)c(C)c2)cc1OC | -8% | 13% | -1% | . | -3% | 9%
Cc1ccc(C(=O)Nc2ncccc2C)o1 | . | . | . | . | -5% | .
SMILES | Rab9 prom act | NPC1 promoter act | FLuc counter | SMN2 splice up | uPA generation | ELG1 genotox
O=C(Nc1cc(C(=O)N2CCCC2)ccc1N1CCCC1)c1ccccc1F | 10% | 0% | -1% | . | . | -27%
Clc1ccc(CN2CCCCCCC2)cc1Cl | -2% | 0% | 5% | ? | 0% | 0%
COC(=O)C(C)Sc1ncnc2c1nnn2-c1ccc(F)cc1 (centres undefined) | 29% | ? | 8.5µM* | -2% | -8% | ?
Cc1ccc(SCCC(=O)N2CCCC2)cc1 | 25% | 25% | -14% | -12% | 5% | 15µM*
COC(=O)c1c(NC(=O)c2cc(=O)c3ccc(C)c(C)c3o2)sc2c1CCCC2 | . | . | 6% | 5% | . | .
O=C(COC(=O)/C=C/c1ccc([N+](=O)[O-])cc1)NC(c1ccccc1)c1ccccc1 | -1% | 0% | -2% | -24% | -2% | 3%
O=C(OCc1nnc(-c2ccccc2)o1)c1cc([N+](=O)[O-])ccc1Cl | 1% | -2% | -6% | 7% | 7% | -2%
Cc1ccc(NC(=S)N2CCCC(CO)C2)c(C)c1 (centres undefined) | ? | 17% | 17µM* | . | -2% | 10%
Cc1ccc(Nc2cc(C)c3ccc(O)cc3n2)cc1C | 1% | 3% | 17µM* | . | 40% | 13%
CCc1cccc(NC(=O)c2cc3c(=O)n(Cc4ccccc4)ccc3nc2C)c1 | . | . | -11% | . | . | .
CCC(=O)Nc1cccc(NC(=O)c2ccc(C)cc2Cl)c1 | ? | 21% | 19µM* | 28% | -3% | 4%
O=C1c2ccccc2OCOc2ccccc21 | 6% | 4% | -13% | -12% | 5% | -2%
O=C(Cn1c(=O)nc(-c2ccccc2)c2ccccc21)NCCCc1ccccc1 | . | . | 0% | -5% | . | .
O=C(O)c1ccc(Nc2ncnc3ccccc23)cc1 | 12% | -3% | ? | . | -10% | 2%
Cc1ccc2c(CN3CCC(C)CC3)cc(=O)oc2c1 | 1.8µM* | 3.5µM* | 7.6µM* | 14µM* | . | 4.6µM*
COc1cc(/C=C2\SC(=S)N(NC(=O)c3ccc(O)cc3)C2=O)ccc1O | 3% | 3% | 3µM* | . | -1% | 10%
Cc1cc(NC(=O)c2ccc3c(c2)OCCO3)cc(-c2nc3ccccc3o2)c1O | . | . | -10% | -1% | . | .
CCCOC(=O)c1ccc(NC(=O)/C=C/c2cccs2)cc1 | 2% | -1% | 24µM* | -25% | -2% | 5%
Cc1nnc(NC(=O)C2=COCCO2)s1 | 17% | 11% | -2% | . | 0% | ?
C(=C\c1ccccc1)/CSc1ccccn1 | 3.5µM* | ? | 12µM* | 24% | 3% | 17%
C/C(=N\Nc1ccccn1)c1cccs1 | 3.2µM* | 3.5µM* | 6.7µM* | 32µM* | 2% | ?
COc1cc(Cl)c(NC(=O)CCS(=O)(=O)c2cc3c(cc2Cl)NC(=O)CO3)c(OC)c1 | . | . | -2% | . | . | .
